Test results from PubChem BioAssay (NCATS).
Records with an inconclusive call do not appear. Unmarked numbers belong to inactive results. The source made the active and inactive calls. The call rests on the fitted dose curve; in most records, active means well fitted cell-killing curve with a large enough effect; inconclusive means small, poorly fitted or top-dose-only effect; inactive means flat fitted curve, though single readings scatter.

Test: Cell Viability - LYMP2-022 (AID 987); further: nearly all actives have a fitted effect of over 55% in size;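 on viability change, negative = cytotoxic: 0% = DMSO alone and full effect = tetraoctylammonium bromide at 92 µM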
Conditions: LYMP2-022 lymphoblastoid cell viability; series mostly up to 92.2 µM; viability change, negative = cytotoxic: at the top concentration
From the text: NIH Chemical Genomics Center [NCGC]
NIH Molecular Libraries Screening Centers Network [MLSCN]
National Institutes of Environmental Health Sciences [NIEHS]
National Toxicology Program [NTP]
We have developed a 1536-well cell-based assay for quantitative high throughput screening (qHTS) against a number of cell lines to determine in vitro cytotoxicity of small molecules. This particular assay uses a human lymphoblastoid cell line (LYMP2-022) purchased from Coriell Institute for Medical Research.
NCGC Assay Protocol Summary:
The CellTiter-Glo luminescent cell viability assay (Promega) is a homogeneous method to measure the number of viable cells in culture. The end point readout of this assay is based on quantitation of intracellular ATP, an indicator of metabolic activity, using the luciferase reaction. Luciferase catalyzes the oxidation of beetle Luciferin to oxyluciferin and light in the presence of ATP. The luminescent signal is proportional to amount of ATP present.
Using the CellTiter-Glo luminescent cell viability assay, the amount of cellular ATP was measured in the lymphoblastoid cell line with complete culture medium following compound treatment for 24 hours. The assay was performed in opaque white Kalypsys 1536-well plates. In the screen, tetraoctylammonium bromide was used as positive control. Library compounds were measured for their ability to cause acute toxicity in the cell line, as reflected by a decrease in intracellular ATP levels, in a concentration-dependent manner. […] AC50 values were determined from concentration-response data modeled with the standard Hill equation.
qHTS protocol for CellTiter Glo lymphoblastoid cellular assay
[Step] [Parameter] [Value] [Description]
1. Reagent; 5 uL; 2500 lymphoblastoid cells/well
2. Time; 5 hr; 37 C incubation
4. Controls; 23 nL; Tetraoctylammonium bromide 6.4pM to 92 uM
5. Time; 24 hr; 37 C incubation
6. Reagent; 5 uL; CellTiter Glo reagent
7. Time; 30 min; Room Temperature
8. Detection; Luminescence; Viewlux plate reader
Keywords: cell viability, cytotoxicity, lymphoblastoid cell line, luminescence, NTPHTS, NTPHTS_NCGC, NIEHS, DSSTox, MLSMR, MLSCN, NIH Roadmap, qHTS, NCGC
Potency means the concentration at half of the fitted maximal effect.

Structure (SMILES)	viability change, negative = cytotoxic	Potency
CC(C)CO	-6.27%	–
NCCCCCCN	-5.06%	–
Cc1cc(C2(c3cc(C)c(O)cc3C)OS(=O)(=O)c3ccccc32)c(C)cc1O	-12.5%	–
O=C(O)CNC(=O)c1ccc(CO)o1	-0.162%	–
CC(=O)C1(C)CC2=C(CCCC2(C)C)CC1C (stereo not given)	-25.7%	–
CC(C)(c1cc(Br)c(OCC(Br)CBr)c(Br)c1)c1cc(Br)c(OCC(Br)CBr)c(Br)c1 (stereo not given)	-13%	–
CCCOCC(C)O (stereo not given)	-15.9%	–
O=C(O)c1cc(Cl)cc(Cl)c1	-7.99%	–
Clc1cc(Cl)cc(Cl)c1	3.37%	–
NC(=S)NNC(N)=S	-3.56%	–
C[C@@H]1CC2(OC3C[C@@]4(C)C5=CC[C@H]6C(C)(C)C(O[C@@H]7OC[C@@H](O)[C@H](O)[C@H]7O)CC[C@@]67C[C@@]57CC[C@]4(C)C31)OC(O)C1(C)OC21 (stereo not given in full)	-32.5%	–
COc1ccc(OC)cc1	7.05%	–
CC1=C(/C=C/C(C)=C/C=C/C(C)=C\C=O)C(C)(C)CCC1	–	39.8 µM (active)
O=C(O)c1ccc(C(=O)O)cc1	-8.11%	–
CCC=O	-4.61%	–
O=[N+]([O-])c1c(Cl)cc(Cl)cc1Cl	-8.56%	–
Cc1cc(C)cc(O)c1	-2.12%	–
CCOc1ccc(NC(C)=O)cc1N	-14%	–
COc1ccc(N)c(C)c1	-12.1%	–
CCCCOCCOCCOCCCC	-8.84%	–

Structure (SMILES)	viability change, negative = cytotoxic	Potency
CCCCC(CC)C(=O)O (stereo not given)	-1.98%	–
CC(O)CC(C)O (stereo not given)	-7.83%	–
C=Cc1ccc(C=C)cc1	-6.96%	–
CC(=O)Nc1cccc(N)c1	-10.7%	–
CC(=C/C=C/C(C)=C/C=C/C=C(C)/C=C/C=C(C)/C=C/C(=O)O)/C=C/C(=O)O	-19.6%	–
CCCCC(CC)COC(=O)CCCCC(=O)OCC(CC)CCCC (stereo not given)	-11.8%	–
C=Cc1ccccn1	-21.3%	–
N#CCc1ccccc1[N+](=O)[O-]	-5.98%	–
C=CCOC(=O)COCCC(C)C	-3.19%	–
CCCCCCCCCCCCC1CO1 (stereo not given)	-11.7%	–
CC=O	0.727%	–
CC1CCCO1 (stereo not given)	-3.63%	–
Cc1cc(C)c(N)cc1C	-0.579%	–
O=C(O)c1ccc(Cl)cc1Cl	-3.65%	–
CCNS(=O)(=O)c1ccc(C)cc1	1.5%	–
CC(=O)c1cccc([N+](=O)[O-])c1	-3.33%	–
CCN(CC)c1cccc(O)c1	-17%	–
Cc1ccc(C)c([N+](=O)[O-])c1	-11.5%	–
Cc1ccc(C)c(N)c1	-26.3%	–
CCC(C)(C)C(=O)O	-21.3%	–
